According to PubChem BioAssay:

Experiment: HepG2 liver cancer cell viability effects, profiling panel, resazurin fluorescence, 24 h, PK04 Diversity Set (AID 1172); further: test concentration not given here
Conditions: higher = more signal

Structure (SMILES)	z-score
[N-]=[N+]=Nc1ccccc1[C@H]1OC(c2ccc(OCCCO)cc2)=N[C@@]1(Cc1ccccc1)C(=O)N1CCOCC1	-1.28
CN1C(=O)C2C=CC(C(O)c3ccccc3)N(N3CCCCC3)C2C1=O (stereo unspecified)	-0.894
C=CCC(OC(C)=O)[C@@H]1[C@@H](N(Cc2ccc(-c3ccccc3)cc2)C(=O)Cc2ccc(F)cc2)c2cc(OCCCO)ccc2N1C(=O)c1ccc2ccccc2c1 (stereo partly specified)	-0.228
COc1cc(CO)cc(I)c1O[C@H]1C=C(C(=O)NCCO)C[C@@H](N(C(=O)c2cc3ccccc3oc2=O)C2CCCCCC2)[C@@H]1O	-0.163
CCCNC(=O)[C@@]1(Sc2ccc(C)cc2)CC(=O)N(Cc2ccccc2C(F)(F)F)[C@@H]1c1ccc(CO)cc1I	-0.103
NC(=O)[C@@H]1[C@H]2C(=O)O[C@H](c3ccccc3)[C@H](c3ccccc3)N2[C@H](c2ccc(OCCO)cc2)[C@@]12C(=O)Nc1ccc(C#CC3=CCCCC3)cc12	-1.67
COCCCNC(=O)[C@@]1(Cc2ccccc2)N=C(c2ccc(OCCCO)cc2)O[C@H]1c1ccccc1CN=[N+]=[N-]	-0.708
Cc1ccc(C2C3C(=O)CC4C(=O)N(c5ccccc5)C(=O)C4C3CN2S(=O)(=O)c2ccc(C)cc2)cc1 (stereo unspecified)	-0.419
O=C(NC1CC1)[C@@H]1c2ccccc2C(=O)N(Cc2cc(F)cc(C(F)(F)F)c2)[C@H]1c1ccc(CO)cc1	0.672
COc1cc2c(cc1O)C(c1cccs1)N(Cc1cccc(OC(F)(F)F)c1)CC2 (stereo unspecified)	-0.688
CCOC(=O)C1=CC[C@@H](c2ccccc2)N(S(=O)(=O)c2ccc(C)cc2)[C@H]1c1ccc(CC)cc1	0.963
